Assay [1] is described as follows: anti-His antibody binders, primary screen, artefact control for SMM control protein annotation, biochemical, small-molecule microarray, 635 nm fluorescence (AID 1128).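 Further: score merges feature fluorescence with signal-to-noise for each printed compound spot.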 To be noted: anti-His Alexa647 antibody binding, higher = more signal.
For assay [2], the system named is Human papillomavirus type 1a E7 protein (residues 1-88). Description: HPV1a E7 small-molecule binders, primary screen, biochemical, small-molecule microarray, residues 1-88, 635 nm (AID 1129). The conditions noted are these: small-molecule microarray binding, fluorescence 635 nm; higher = more signal.
In assay [3] the target is Focal adhesion kinase 1 (Homo sapiens) (UniProt Q05397). In words: small-molecule microarray binders of FAK, primary screen, biochemical, 635/667 nm fluorescence, BSA, DTT (AID 1130).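 Further: composite of spot emission at 667 nm and signal to noise over triplicate slides.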 The conditions noted are these: PTK2 binding, 635 nm fluorescence, higher = more signal.
Assay [4] has as its system Fibrinogen (Alexa647-labelled). Description: fibrinogen binders on compound microarrays, profiling panel, artefact control for SMM control-protein annotation, biochemical, small-molecule microarray, 635/667 nm fluorescence (AID 1131).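 Further: z-score merges 667 nm fluorescence with per-spot signal-to-noise over triplicate slides.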 The conditions noted are these: fibrinogen-A647 binding fluorescence, higher = more signal.
Assay [5] addresses Follistatin (Homo sapiens) (UniProt P19883). In words: follistatin binders on small-molecule microarrays, primary screen, biochemical, small-molecule microarray, 635/667 nm fluorescence (AID 1132). To be noted: FST binding, 635 nm fluorescence, higher = more signal.
The target of assay [6] is Fibroblast growth factor 2 (Homo sapiens) (UniProt P09038). In words: FGF2 binders on small-molecule microarrays, primary screen, biochemical, small-molecule microarray, 635/667 nm fluorescence (AID 1133). The conditions noted are these: small-molecule microarray binding, FGF2, fluorescence 635/667; higher = more signal.
Assay [7] in a line: mitochondrial membrane potential change in A549 cells, profiling panel, cell-based, JC-1 fluorescence, basal, 24 h, 100 nL (AID 1138).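 Further: A549 lung adenocarcinoma cells under basal conditions with no added stimulus; test concentration not given here.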 To be noted: higher = more signal.
For a further assay, the system named is Lefty1. In words: Lefty1 binders on small-molecule microarrays, primary screen, biochemical, small-molecule microarray, 635/667 nm fluorescence (AID 1139). To be noted: small-molecule microarray binding, fluorescence 635/667; higher = more signal.
The test system of assay [8] is wheat germ agglutinin (Triticum aestivum), Alexa647-labelled. In words: wheat germ agglutinin binders on compound microarrays, profiling panel, artefact control for SMM control-protein annotation, biochemical, small-molecule microarray, 635/667 nm fluorescence (AID 1140).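 Further: score merges 667 nm feature emission with signal to noise over triplicate slides.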 The conditions noted are these: WGA-A647 binding, 635 nm fluorescence, higher = more signal.
For assay [9], the target named is Luciferin 4-monooxygenase (Photinus pyralis) (UniProt P08659). In words: firefly luciferase enzyme inhibitors, primary screen, biochemical, luminescence, purified enzyme, 2006 set (AID 1141).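 Further: cell-free assay with purified firefly luciferase at 100 ng per well in PBS; test concentration not given here.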 To be noted: SteadyGlo luminescence, 30 min, higher = more signal, called active from +8 up or from −8 down.
The test system of assay [10] is Wnt5a (protein binding on small-molecule microarray). Description: Wnt5a binders on small-molecule microarray, primary screen, biophysical, 635/667 nm fluorescence (AID 1142).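 Further: fluorescence read at 667 nm with signal to noise per printed feature.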 To be noted: 635 nm fluorescence, higher = more signal.
Assay [11] is described as follows: cell viability in Huh7 cells, primary screen, cytotoxicity control for HCV replication inhibitor project, CellTiter-Glo luminescence, basal, 48 h (AID 1143).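 Further: Huh7 hepatoma cells carrying a hepatitis C replication reporter with no stimulus; test concentration not given here.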 To be noted: Huh7 HCV replicon, higher = more signal, called active from +8 up or from −8 down. (In ATP-based viability assays light output follows the ATP content of the culture.)
A short description of assay [12]: P. aeruginosa biofilm formation inhibitors, primary screen, PAO1 strain, BacTiter-Glo luminescence, LB-PBS (AID 1144). To be noted: 12 h, higher = more signal.
Assay [13] in a line: CREB reporter modulators without forskolin, primary screen, cell-based, PC12, CRE-LacZ reporter, unstimulated (AID 1145). To be noted: no forskolin, luminescence, 4.5 h, higher = more signal, called active from +8 up or from −8 down.
The nature of assay [14]: CREB reporter modulators under forskolin, primary screen, cell-based, PC12, CRE-LacZ reporter, forskolin-stimulated (AID 1146).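 Further: PC12 cells with 6xCRE LacZ reporter stimulated by forskolin 10 µM; beta-galactosidase reporter signal reflecting CREB driven transcription.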 The conditions noted are these: luminescence, 4.5 h, higher = more signal, called active from +8 up or from −8 down.
Assay [15] deals with Streptavidin (Streptomyces avidinii) (UniProt P22629). In words: streptavidin binders on small-molecule microarray, primary screen, artefact control for SMM compound annotation, biophysical, 635/667 nm fluorescence (AID 1147).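 Further: signal reflects streptavidin binding to arrayed compounds as a control protein.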 The conditions noted are these: streptavidin binding, higher = more signal.
Assay [16] can be described thus: small-molecule binders of probe aInhba, primary screen, biochemical, small-molecule microarray, 635/667 nm fluorescence (AID 1148).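 Further: score merges 667nm spot fluorescence with signal-to-noise for antibody binding to printed compounds.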 The conditions noted are these: higher = more signal.
Assay [17] has as its target Torsin-1A (Homo sapiens) (UniProt O14656). In words: torsin A binders from cell lysate, primary screen, small-molecule microarray, wild-type, 635/667 nm (AID 1149). To be noted: COS7 hTOR1A-WT lysate, 635 nm fluorescence, higher = more signal.
Assay [18] shares this target. In words: small-molecule binders of mutant TOR1A in lysate, primary screen, cell lysate, small-molecule microarray, COS7 lysate, 635/667 nm fluorescence (AID 1150).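 Further: score pools 667 nm emission and signal to noise measuring lysate protein binding.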 To be noted: COS7 hTOR1A mutant lysate, 635 nm fluorescence, higher = more signal.
Assay [19] concerns Sonic hedgehog protein (Shh). Description: small-molecule binders of Shh protein, primary screen, biochemical, small-molecule microarray, 635/667 nm fluorescence (AID 1151).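 Further: Shh protein binding to compounds spotted on small-molecule microarray slides; score combines spot fluorescence intensity with signal-to-noise across triplicate slides.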 To be noted: small-molecule microarray binding, 635 nm fluorescence; higher = more signal.

Here are results for 6 compounds from PubChem BioAssay.

Each structure is given as a SMILES string. Activity calls are given as the source filed them. Unless noted, how the calls were made is not given here.

Sequence of Fibroblast growth factor 2 (Homo sapiens) (P09038 whole entry, looked up): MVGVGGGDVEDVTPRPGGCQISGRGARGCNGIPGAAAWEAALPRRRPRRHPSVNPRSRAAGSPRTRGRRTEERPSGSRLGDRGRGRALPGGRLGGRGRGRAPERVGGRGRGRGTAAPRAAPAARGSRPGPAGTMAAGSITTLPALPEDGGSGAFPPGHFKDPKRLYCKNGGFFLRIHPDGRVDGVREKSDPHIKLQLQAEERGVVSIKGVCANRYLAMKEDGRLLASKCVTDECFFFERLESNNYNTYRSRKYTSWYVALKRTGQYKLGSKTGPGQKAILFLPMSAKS
Sequence of Follistatin (Homo sapiens) (P19883 whole entry, looked up): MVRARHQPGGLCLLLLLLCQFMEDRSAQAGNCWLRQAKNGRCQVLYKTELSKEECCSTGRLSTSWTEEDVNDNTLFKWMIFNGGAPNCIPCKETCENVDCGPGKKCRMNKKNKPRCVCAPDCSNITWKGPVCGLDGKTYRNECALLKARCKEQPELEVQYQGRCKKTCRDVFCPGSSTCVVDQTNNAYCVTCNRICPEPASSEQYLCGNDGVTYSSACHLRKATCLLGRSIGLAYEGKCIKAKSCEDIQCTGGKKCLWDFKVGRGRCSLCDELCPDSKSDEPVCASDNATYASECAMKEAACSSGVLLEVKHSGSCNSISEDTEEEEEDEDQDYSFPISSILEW
Sequence of Torsin-1A (Homo sapiens) (O14656 whole entry, looked up): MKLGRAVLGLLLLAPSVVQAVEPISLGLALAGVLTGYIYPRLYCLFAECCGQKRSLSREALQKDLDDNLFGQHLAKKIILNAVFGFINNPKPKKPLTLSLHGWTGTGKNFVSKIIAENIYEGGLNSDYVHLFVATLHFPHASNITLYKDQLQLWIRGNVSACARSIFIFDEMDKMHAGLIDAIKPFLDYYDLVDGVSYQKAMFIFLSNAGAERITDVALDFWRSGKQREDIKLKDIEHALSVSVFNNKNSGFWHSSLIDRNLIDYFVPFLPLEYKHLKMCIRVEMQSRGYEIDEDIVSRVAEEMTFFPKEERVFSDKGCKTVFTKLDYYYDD
Sequence of Focal adhesion kinase 1 (Homo sapiens) (Q05397 whole entry, looked up): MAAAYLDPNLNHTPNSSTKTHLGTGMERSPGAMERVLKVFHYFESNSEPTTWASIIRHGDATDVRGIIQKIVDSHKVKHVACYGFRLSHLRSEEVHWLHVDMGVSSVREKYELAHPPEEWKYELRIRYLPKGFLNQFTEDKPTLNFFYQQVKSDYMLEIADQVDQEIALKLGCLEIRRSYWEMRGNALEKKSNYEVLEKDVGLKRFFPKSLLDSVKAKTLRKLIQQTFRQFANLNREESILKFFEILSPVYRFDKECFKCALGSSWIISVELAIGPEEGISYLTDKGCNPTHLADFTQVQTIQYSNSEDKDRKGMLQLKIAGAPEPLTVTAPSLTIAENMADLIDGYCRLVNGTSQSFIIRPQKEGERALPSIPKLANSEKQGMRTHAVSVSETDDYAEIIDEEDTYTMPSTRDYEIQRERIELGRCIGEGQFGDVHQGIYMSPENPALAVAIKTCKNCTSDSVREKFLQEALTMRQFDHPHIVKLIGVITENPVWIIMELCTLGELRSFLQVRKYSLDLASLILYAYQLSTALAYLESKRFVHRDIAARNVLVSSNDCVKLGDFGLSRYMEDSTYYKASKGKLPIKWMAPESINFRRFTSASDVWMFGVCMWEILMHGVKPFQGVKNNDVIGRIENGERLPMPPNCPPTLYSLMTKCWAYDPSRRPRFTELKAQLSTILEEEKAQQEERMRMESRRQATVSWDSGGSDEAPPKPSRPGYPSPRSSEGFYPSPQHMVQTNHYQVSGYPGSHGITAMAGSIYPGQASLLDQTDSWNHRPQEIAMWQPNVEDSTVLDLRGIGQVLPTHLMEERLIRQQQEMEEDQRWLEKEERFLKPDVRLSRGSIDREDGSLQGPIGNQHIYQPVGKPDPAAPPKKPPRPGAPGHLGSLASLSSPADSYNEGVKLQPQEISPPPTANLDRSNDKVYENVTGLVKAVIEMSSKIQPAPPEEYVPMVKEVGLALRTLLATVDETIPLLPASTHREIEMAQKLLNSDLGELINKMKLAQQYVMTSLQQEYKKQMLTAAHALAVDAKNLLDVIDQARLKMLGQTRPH
Sequence of Streptavidin (Streptomyces avidinii) (P22629 whole entry, looked up): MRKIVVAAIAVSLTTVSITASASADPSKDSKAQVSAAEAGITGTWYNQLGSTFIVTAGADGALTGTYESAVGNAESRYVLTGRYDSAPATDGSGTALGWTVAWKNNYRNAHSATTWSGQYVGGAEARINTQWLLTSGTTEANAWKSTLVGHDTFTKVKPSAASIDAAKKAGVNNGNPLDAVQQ
Sequence of Luciferin 4-monooxygenase (Photinus pyralis) (P08659 whole entry, looked up): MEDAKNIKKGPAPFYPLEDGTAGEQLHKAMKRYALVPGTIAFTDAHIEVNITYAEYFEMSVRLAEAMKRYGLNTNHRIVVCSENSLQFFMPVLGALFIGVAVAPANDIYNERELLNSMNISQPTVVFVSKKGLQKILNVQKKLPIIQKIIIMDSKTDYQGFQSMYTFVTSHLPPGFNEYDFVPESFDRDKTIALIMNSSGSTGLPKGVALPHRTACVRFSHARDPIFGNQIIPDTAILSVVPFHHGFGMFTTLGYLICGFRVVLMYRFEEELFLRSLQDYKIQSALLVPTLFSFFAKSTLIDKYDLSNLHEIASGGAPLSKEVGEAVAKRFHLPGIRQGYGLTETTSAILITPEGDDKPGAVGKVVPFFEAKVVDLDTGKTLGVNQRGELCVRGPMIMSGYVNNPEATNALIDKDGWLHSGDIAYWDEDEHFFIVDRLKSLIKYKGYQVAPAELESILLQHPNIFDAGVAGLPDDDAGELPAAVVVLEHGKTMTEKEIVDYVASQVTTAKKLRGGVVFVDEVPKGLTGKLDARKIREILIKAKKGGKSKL

As to `C[C@]1(C(=O)NCC(F)(F)F)c2ccccc2C(=O)N(Cc2cc(F)cc(C(F)(F)F)c2)[C@H]1c1ccc(CO)cc1`, the composite z-score is -0.99 in assay [1]; 0.105 in assay [2]; -0.0984 in assay [3]; 0.0953 in assay [4]; 1.24 in [5]; 0.261 in assay [6]. The composite z-score was -0.273 with Lefty1; -0.0396 in assay [8]; 0.0343 in assay [10]; -0.388 in assay [15]; -0.128 in [16]; 0.135 with Torsin-1A (Homo sapiens) [17]. Further, the figures for the composite z-score (with Torsin-1A (Homo sapiens) [18]; in assay [19]) were 0.527 and 0.394, respectively. Further, the z-score in assay [7] was -1.8; in [9], 0.408 (inactive); in assay [11], -4.86 (inactive); in assay [12], -0.704 (inactive); in [13], 0.324 (inactive); in assay [14], 0.486 (inactive).
Consider `CC(C)[C@H]1COC(=O)N1C(=O)[C@H]1[C@@H](c2ccccc2)N(c2ccccc2)O[C@@H]1C`, for which the composite z-score in assay [1] was -0.0372; in assay [2] it was 0.706; in assay [3], 0.201; in [4], 0.635; in [5], 0.562; in assay [6], 0.57. The composite z-score in the assay on Lefty1 was 0.593; in assay [8], 0.127; in assay [10] it was 0.138; in assay [15], 0.465; in assay [16] it was -0.0989; in the assay with Torsin-1A (Homo sapiens) [17] it was 0.167. In addition, the figures for the composite z-score (with Torsin-1A (Homo sapiens) [18]; in assay [19]) were 0.624 and 0.506, respectively. For the same compound, the z-score in [7] is 0.78; in [9], 0.132 (inactive); in [11], -0.917 (inactive); in [12], -1.33 (inactive); in assay [13], 0.493 (inactive); in assay [14], -0.688 (inactive).
Take `CN(C)CCCC[C@@H]1NC(=O)[C@@H]2C[C@H](C(=O)NCc3ccc(F)cc3)[C@H](c3cccc(OCCO)c3)N2C1=O`: the composite z-score is 0.654 in assay [1]; 0.68 in assay [2]; 0.0978 in [3]; 0.909 in assay [4]; 1.41 in assay [5]; 1.96 in assay [6]. For the same compound, the composite z-score was 1.11 with Lefty1; -0.0486 in assay [8]; 0.584 in assay [10]; -0.0899 in assay [15]; 0.374 in assay [16]; 1.27 in the assay with Torsin-1A (Homo sapiens) [17]. Also, the results for the composite z-score (with Torsin-1A (Homo sapiens) [18]; in assay [19]) were 1.12 and 2.06, respectively. For the same compound, the z-score was 0.591 in assay [7]; -0.579 (inactive) in [9]; -0.267 (inactive) in [11]; -0.824 (inactive) in assay [12]; 0.423 (inactive) in [13]; -1.18 (inactive) in assay [14].
Consider `COC(=O)[C@@]1(Cc2ccc(F)cc2)[C@H]2c3cc(C(=O)N(C)C)n(CCCNc4ccc(C(F)(F)F)cc4Cl)c3C[C@H]2CN1C(=O)c1ccccc1`, for which the composite z-score in assay [1] was 2.17; in [2], 1.24; in [3], 0.903; in assay [4], 1.01; in [5], 0.543; in [6] it was -0.123. Moreover, the composite z-score was 0.0748 in the assay with Lefty1; 1.3 in assay [8]; 0.72 in assay [10]; 1.8 in assay [15]; 0.572 in assay [16]; -0.335 with Torsin-1A (Homo sapiens) [17]. For the same compound, the composite z-score was 0.547 with Torsin-1A (Homo sapiens) [18] and -0.576 in assay [19]. Besides, the z-score in assay [7] was 0.284; in [9] it was 0.579 (inactive); in assay [11], -3.53 (inactive); in assay [12], -0.119 (inactive); in assay [13] it was -0.379 (inactive); in assay [14], 0.607 (inactive).
`C=CCC(OC(C)=O)[C@@H]1[C@@H](N(Cc2cc3ccccc3o2)C(=O)c2ccc(C)cc2)c2cc(OCCCO)ccc2N1C(=O)c1ccc(-c2ccccc2)cc1` (stereo not given in full): the composite z-score in assay [1] was -0.277; in assay [2], 0.0357; in assay [3], 0.13; in [4], 0.122; in assay [5], 0.714; in assay [6], -0.206. Besides, the composite z-score was 0.239 in the assay on Lefty1; 0.107 in assay [8]; -0.221 in assay [10]; 0.0073 in assay [15]; 0.295 in assay [16]; 0.308 with Torsin-1A (Homo sapiens) [17]. The composite z-score with Torsin-1A (Homo sapiens) [18] was -0.264; in [19], 0.158. Also, the z-score in assay [7] is 0.291; in assay [9], 0.352 (inactive); in [11], -2.92 (inactive); in assay [12] it was -2.16 (inactive); in assay [13], 2.76 (inactive); in assay [14], -1.12 (inactive).
As to `[N-]=[N+]=NCc1ccccc1C[C@]1(C(=O)NCc2ccccc2)COC(c2ccc(OCCCO)cc2)=N1`, the composite z-score in assay [1] turned out to be 0.519; in assay [2] it was 1.16; in assay [3], 1.11; in [4], 0.948; in assay [5], 0.101; in assay [6] it was 0.661. Moreover, the composite z-score in the assay on Lefty1 was -0.0991; in [8], 0.762; in [10], -0.0113; in [15], 0.469; in [16], 0.0301; with Torsin-1A (Homo sapiens) [17], -0.328. Moreover, the composite z-score with Torsin-1A (Homo sapiens) [18] was 0.784; in assay [19] it was -1.13. The z-score was -0.221 in [7]; -0.169 (inactive) in [9]; -5.27 (inactive) in assay [11]; 0.664 (inactive) in assay [12]; 1.72 (inactive) in assay [13]; 0.232 (inactive) in assay [14].
